# Screens: PubChem BioAssay, National Center for Advancing Translational Sciences (NCATS)
# LDHA block: qHTS assay for inhibitors of human lactate dehydrogenase; AID 1347041, 2019; activity change, % (values are at about 110 or 230 µM); hit rate 0.15% among 480,000; purified LDHA, NADH/diaphorase-resazurin fluorescence; hits give low values; L-lactate dehydrogenase A chain (Homo sapiens), P00338; in the data active means activity change below about -30%; inconclusive means mostly about -25% to -30%;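 further: plate controls were DMSO wells for no effect and wells without enzyme for full effect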
#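 Enzyme activity of human lactate dehydrogenase 5 (2 nM; 0.06 mM NADH, 0.2 mM pyruvate, 5 min, RT) is measured via a resazurin/diaphorase fluorescence readout of residual NADH.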
# A549 tox: Nrf2 qHTS screen for inhibitors: counterscreen for cytotoxicity; A549 ARE-Fluc cells, CellTiter-Fluor viability, 18-24 h; hit rate 0.16% among 390,000; AID 504648, 2011; Potency, µM (top dose mostly 46 µM), for inactives: at the top dose activity change, negative = cytotoxicity, usual class: inhibitors; further: potency means the concentration at half of the fitted maximal effect; on the % scale 0 is the no-effect control and ±100 the full control effect
#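 Cytotoxicity counterscreen: CellTiter-Fluor fluorescence was measured in A549 ARE_Fluc cells after 18-24 h of compound exposure in a concentration series. The subsequent BugLite luminescent read reports ARE-luciferase activity.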
# ALOX12 inh: Primary qHTS assay for inhibitors of human arachidonate 12S-lipoxygenase (ALOX12): Round 2. Polyunsaturated fatty acid lipoxygenase ALOX12 (Homo sapiens), P18054. purified 12hLO, xylenol orange hydroperoxide absorbance. Potency, µM (highest dose often 108 µM), without a hit: top-dose activity change, negative = inhibition, most hits filed as inhibitors. hit rate 1.1% among 580,000; further: potency means the concentration at half of the fitted maximal effect; on the % scale 0 is the no-effect control and ±100 the full control effect
#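 Purified human 12hLO (150 nM final) in 25 mM Hepes, 0.01% Triton X-100, pH 7.0 was preincubated 15 min at room temperature with compound. Then 40 uM arachidonic acid was added, 30 min. Hydroperoxide was read by Fe-XO absorbance ratio 573/405 nm.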
# ERG Ets-DNA blk: qHTS for Small Molecule Inhibitors of the ERG Ets/DNA interaction. Transcriptional regulator ERG (Homo sapiens), P11308. fluorescence polarization, His-ERG Ets domain / labelled DNA. Potency, µM (top dose mostly 76.9 µM), for the others: top-dose FP activity, negative = inhibition, hits mostly inhibitors. hit rate 0.028% among 370,000. AID 624246, 2012; active means well fitted inhibition curve with a large enough effect in the polarisation, with a control signal flat; inconclusive means small, poorly fitted or top-dose-only effect, or effect the other way, or a change in a side signal; inactive means no such curve, though single readings can be large or run the other way; the % refers to the polarisation;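 further: polarization taken with two DNA probes labelled with fluorescein and Texas red; potency means the concentration at half of the fitted maximal effect; % of control where 0% means no effect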
# Target sequence (P11308 whole entry, looked up, the tested form may be a part): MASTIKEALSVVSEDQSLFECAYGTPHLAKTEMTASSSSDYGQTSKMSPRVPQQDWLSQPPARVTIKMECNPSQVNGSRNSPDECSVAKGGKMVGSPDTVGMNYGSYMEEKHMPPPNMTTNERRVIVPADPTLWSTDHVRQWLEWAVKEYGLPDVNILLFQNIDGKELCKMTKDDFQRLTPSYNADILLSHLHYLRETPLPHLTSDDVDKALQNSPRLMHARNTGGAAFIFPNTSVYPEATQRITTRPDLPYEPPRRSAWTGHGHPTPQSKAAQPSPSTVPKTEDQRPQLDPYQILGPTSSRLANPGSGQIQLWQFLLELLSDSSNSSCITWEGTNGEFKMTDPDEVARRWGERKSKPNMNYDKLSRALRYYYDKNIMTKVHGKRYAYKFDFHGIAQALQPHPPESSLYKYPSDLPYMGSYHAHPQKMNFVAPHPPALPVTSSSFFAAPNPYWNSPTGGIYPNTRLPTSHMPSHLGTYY
#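 His-tagged ERG Ets domain (1 uM in the protein solution; 300mM KCl, 50mM Tris-HCl, 1mM EDTA, 1mM DTT, pH 7.5) received compound, then a probe mix of 5 nM fluorescein-DNA and 100nM Texas-615-DNA. Fluorescence polarization was read for both dyes.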
# Nrf2 block: Nrf2 qHTS screen for inhibitors. Potency, µM (doses to about 46 µM), without a hit: top-dose activity change, negative = inhibition, usual class: inhibitors. A549 ARE-Fluc reporter, luciferase luminescence, 18-24 h. hit rate 2.1% among 360,000; further: potency means the concentration at half of the fitted maximal effect; on the % scale 0 is the no-effect control and ±100 the full control effect; nearly all actives have a fitted effect of over 60% in size
#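 Nrf2 activity is the BugLite luminescence, read 15 min after reagent at room temperature, following CellTiter-Fluor cytotoxicity readout (30 min, 37C). Compound titrations were applied for 18-24 h to 5000 A549 ARE_Fluc cells/well in 5% FBS OPTI-MEM.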
# Nrf2 activator: qHTS of Nrf2 Activators; AREc32 ARE-luciferase reporter (MCF7-derived line), luminescence, 24 h; Potency, µM (titrated, usually from 46.1 µM), for the others: at the top dose activation, most hits filed as activators; hit rate 0.31% among 410,000; AID 624171, 2012; further: potency means the concentration at half of the fitted maximal effect; % of control where 0% means no effect; nearly all actives have a fitted effect of over 65% in size
#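 ARE-driven firefly luciferase activity in AREc32 cells measured after a 24 hr compound exposure at 37 deg C, using Steady-Glo reagent and a 30 min room-temperature hold.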
# * hit, by the source's call; i = inactive; ? = inconclusive; · = not tested or not shown; ! = not active in a repeat; [ ] = remark or other dose. An excerpt weighted towards active compounds, which were near 2.7% of everything screened. Unless noted, the call rests on the fitted dose curve; in most records, active means well fitted curve in the direction sought with a large enough effect; inconclusive means small, poorly fitted or top-dose-only effect, or another doubt; inactive means no such curve, though single readings can be large; an effect the other way counts as inactive or inconclusive.
SMILES,LDHA block,A549 tox,ALOX12 inh,ERG Ets-DNA blk,Nrf2 block,Nrf2 activator
Cc1cc(NC(=O)CN2CCN(C(=O)c3cc(Cl)ccc3F)CC2)no1,-14.5,·,?,·,·,·
CCn1c(SCC(=O)N(C)CCOc2ccc(Br)cc2)nnc1C1CC1,0.5,·,26.2%,·,·,·
Cc1ccc(OCC(=O)Nc2ccc3oc(-c4ccccc4F)nc3c2)c(-n2cnnc2)c1,-1.6,·,?,·,·,·
Fc1ccc(NC(=S)Nc2ccc(Br)cc2)cc1,-1.4,?,?,-1.1%,18.4µM*,2.5%
Cc1ccc(C2C=C(c3ccc(Cl)cc3)Nc3nc(NC(=O)c4ccco4)nn32)cc1 (stereo not given),-0.7,11.1%,22.4µM*,2.4%,-9.4%,4.1%
COc1cccc(NC(=S)N(Cc2ccc(Cl)cc2)Cc2ccc(C(=O)O)cc2)c1,-20.2,2.4%,39.8µM*,12.0%,-7.5%,4.0%
O=Cc1ccc(OCc2cccc(Br)c2)cc1,4.6,·,?,·,·,·
COCc1nnc(NC(=O)c2cc(Cl)ccc2OC)s1,1.7,·,?,-12.0%,27.0%,12.6µM*
O=C(NN1CCOCC1)c1ccn(COc2ccc(Br)cc2)n1,-32.9*,·,30.6%,·,·,·
C/C(=N\NC(=S)NCc1ccccc1)c1ccc2ccccc2c1,-2.0,0.3%,44.7µM*,7.0%,?,3.2%
O=c1[nH]c(C2CCCN(Cc3cccc(-c4ccsc4)c3)C2)nc2ccc(F)cc12 (stereo not given),·,·,25.1µM*!,·,·,·
COc1cc2c(cc1OC)-c1c(c(C(=O)NCCN3CCOCC3)nn1-c1ccccc1)C2,-4.5,·,10.9%,·,·,·
CCOC(=O)c1ccc(CC(=O)c2oc3cc(O)ccc3c2C)o1,1.0,-9.2%,15.8µM*,·,-16.7%,-0.1%
CCOC(=S)N/C(=N\S(=O)(=O)c1ccccc1)c1ccccc1,-2.3,5.0%,?,-3.7%,-5.4%,-0.5%
CN(C)c1ccc(NC(=O)/C=C/c2ccccc2)cc1,-17.1,·,?,·,·,·
CN(CC(=O)Nc1ccc(C(F)(F)F)cc1)C1CCc2ccccc21 (stereo not given),4.0,·,?,·,·,·
COCCNC(=O)c1c[nH]c2ccc(S(=O)(=O)N3CCc4ccccc43)cc2c1=O,-2.5,-9.0%,?,5.5%,16.4µM*,0.0%
CCc1ccc2oc(-c3ccc(NC(=O)c4cccc(Cl)c4Cl)cc3)nc2c1,-4.0,-1.1%,-13.4%,-6.2%,8.2µM*,-0.4%
Cc1nn(CC(=O)Nc2ccc3nc(CN4CCCCC4)n(C)c3c2)c(=O)c2ccccc12,-5.8,·,13.4%,·,·,·
CCOc1c(OC)cccc1-c1nc2ccccc2s1,-4.4,·,35.0%,·,·,·
O=C(C1CCCN(S(=O)(=O)c2cccc3nsnc23)C1)N1CCc2ccccc2C1 (stereo not given),1.1,-16.7%,-19.1%,14.3%,14.6µM*,3.5%
COCCN(Cc1nc2ccccc2c(=O)[nH]1)C(=O)Cc1csc(-c2ccc(C)cc2)n1,12.7,·,?,·,·,·
Nc1nc2c(s1)C(c1cccc(Cl)c1Cl)CC(=O)N2 (stereo not given),76.1,·,20µM*,·,·,·
CCN(CC)S(=O)(=O)c1ccc(N(C)C)c(NS(=O)(=O)c2cc(C)ccc2C)c1,-6.6,·,?,·,·,·
Cc1ccc2[nH]c(C(=O)NCc3ccco3)cc2c1,5.2,·,-9.3%,·,·,·
SMILES,LDHA block,A549 tox,ALOX12 inh,ERG Ets-DNA blk,Nrf2 block,Nrf2 activator
Cc1ccc(-c2nc(C=Nc3ccc(O)cc3)c(O)o2)cc1,-0.9,?,-8.6%,21.8%,15.9%,6.31µM*
O=C(/C=C/c1ccc(-c2ccccc2)cc1)c1ccccc1,5.8,·,?,·,·,·
O=C(Nc1ccc2oc(-c3ccc4ccccc4c3)nc2c1)c1cccc(Cl)c1Cl,-1.9,2.0%,-8.7%,10.1%,18.2%,-0.1%
CCOC(=O)CSC1=C(C#N)C(c2ccc(C)s2)CC(=O)N1 (stereo not given),0.0,?,7.5%,·,20.6µM*,0.2%
COc1cc(NC(=O)Nc2ccc3nc(N4CCOCC4)cc(C)c3c2)cc(OC)c1OC,3.5,·,?,·,·,·
COc1cc(/C=C/c2cc(OC(C)=O)c3ccccc3n2)c(OC(C)=O)c([N+](=O)[O-])c1,0.0,14.6µM*,-52.4%,-9.5%,?,3.4%
COc1cc2oc3cc(C#Cc4ccc(N)cc4)ccc3c(=O)c2cc1OC,-12.3,?,-22.0%,-2.6%,16.4µM*,0.0%
O=C(O)C(c1c[nH]c2cc(Br)ccc12)N1CCCN(c2ccc(C(F)(F)F)cn2)CC1 (stereo not given),-6.6,·,25.1µM*,·,·,·
Fc1ccccc1CN1CCN(c2ncccn2)CC1,-20.0,1.1%,0.562µM*,13.8%,5.0%,0.4%
Cc1ccc(-c2cc(-c3n[nH]c(=S)o3)c3ccccc3n2)cc1,-10.0,6.0%,2.24µM*,-2.7%,-13.4%,2.3%
Cc1ccc(SCCNC(=O)c2ccc(C)c(S(=O)(=O)Nc3ccccc3C)c2)cc1,4.2,-16.6%,1.1%[57.4 µM],·,13µM*,2.3%
O=C(CCc1nc2ccccc2s1)NCc1cccc(C(F)(F)F)c1,-1.3,·,?,·,·,·
COc1ccc(-n2[nH]c(CSc3nnnn3-c3ccccc3)cc2=O)cc1,5.1,·,?,·,·,·
Cc1cc(NCc2ccccn2)n2nc(C)c(-c3ccc(Cl)cc3)c2n1,-2.2,-29.0%,i,2.3%,16.4µM*,-0.2%
Nc1c(N(Cc2ccco2)C(=O)c2ccc(Br)cc2)c(=O)[nH]c(=O)n1Cc1ccccc1,-2.4,-0.6%,28.2µM*,0.3%,-11.3%,2.0%
CC(C)(C)c1nc(CN2CCC(c3nc4ccccc4s3)CC2)no1,1.6,·,?,·,·,·
Cc1ccc(OCC(=O)NNc2c3ccccc3nc3ccccc23)cc1,-12.2,?,-19.8%,-7.6%,18.4µM*,0.0%[9.22 µM]
Cc1nc(C)c(C(=O)NCc2cccnc2)s1,-1.3,·,50.7%,·,·,·
O=C(Cn1ccc2ccc(Cl)cc21)Nc1ccc2c(c1)OCO2,4.0,·,18.0%,·,·,·
O=C(NC1CCCCC1)c1ccc(CSc2nc3cccnc3n2Cc2ccc(F)cc2)cc1,10.7,0.2%,-4.7%,-0.3%,24.1%,0.0%
